SMN2 splice up = qHTS Assay for Enhancers of SMN2 Splice Variant Expression. HEK293 SMN2-luciferase splicing reporter, luminescence, 30-36 h. Potency, µM (doses to about 46.1 µM), without a hit: at the top dose activity change, positive = activation, most hits filed as activators. actives 2.8% (n = 210,000); further: % of control where 0% means no effect; nearly all actives have a fitted effect of over 55% in size
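HEK293 cells carry an SMN2 […]–luciferase reporter in which exon 7 inclusion puts luciferase in frame. Cells were plated 10-12 h before compound addition, then incubated 30-36 h at 37C. ONE-Glo luminescence was read; sodium butyrate at 4.5 mM final served as control.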
NPC1 promoter act = qHTS Assay for NPC1 Promoter Activators. Huh7 NPC1 promoter luciferase reporter, 24 h. Potency, µM (top dose mostly 9.22 µM), for inactives: at the top dose activation, hits mostly activators. actives 2.4% (n = 320,000). AID 485313, 2010; further: % of control where 0% means no effect; nearly all actives have a fitted effect of over 60% in size
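Luciferase expression driven by the NPC1 promoter was measured in stably transfected Huh7 cells after a 24 h compound incubation, using a luciferase reagent and a luminescence read.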
ELG1 genotoxic = qHTS screen for small molecules that induce genotoxicity in human embryonic kidney (HEK293T) cells expressing luciferase-tagged ELG1 | HEK293T ELG1-luciferase reporter, luminescence, 16 h | Potency, µM (top dose mostly 46 µM), for the others: top-dose activity change, positive = activation, actives largely listed as activators | actives 1.3% (n = 330,000); further: % of control where 0% means no effect; nearly all actives have a fitted effect of over 60% in size
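Genotoxicity was scored as increased ELG1-luciferase reporter signal, measured by ONE-Glo luminescence (30 min, room temperature). Compound or vehicle exposure of the HEK293T reporter cells lasted 16 hr at 37°C.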
FLuc counter = qHTS profiling assay for firefly luciferase inhibitor/activator using purifed enzyme and Km concentrations of substrates (counterscreen for miR-21 project); Luciferin 4-monooxygenase (Photinus pyralis), P08659; purified FLuc, Km substrates, luminescence inhibition; actives 6.9% (n = 360,000); Potency, µM (highest dose often 57.5 µM), inactives show at the top dose activity change, negative = inhibition, most hits filed as inhibitors;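 further: plate controls were vehicle for no effect and reference inhibitor for full effect; nearly all actives have a fitted effect of over 55% in size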
Target sequence (P08659 whole entry, looked up): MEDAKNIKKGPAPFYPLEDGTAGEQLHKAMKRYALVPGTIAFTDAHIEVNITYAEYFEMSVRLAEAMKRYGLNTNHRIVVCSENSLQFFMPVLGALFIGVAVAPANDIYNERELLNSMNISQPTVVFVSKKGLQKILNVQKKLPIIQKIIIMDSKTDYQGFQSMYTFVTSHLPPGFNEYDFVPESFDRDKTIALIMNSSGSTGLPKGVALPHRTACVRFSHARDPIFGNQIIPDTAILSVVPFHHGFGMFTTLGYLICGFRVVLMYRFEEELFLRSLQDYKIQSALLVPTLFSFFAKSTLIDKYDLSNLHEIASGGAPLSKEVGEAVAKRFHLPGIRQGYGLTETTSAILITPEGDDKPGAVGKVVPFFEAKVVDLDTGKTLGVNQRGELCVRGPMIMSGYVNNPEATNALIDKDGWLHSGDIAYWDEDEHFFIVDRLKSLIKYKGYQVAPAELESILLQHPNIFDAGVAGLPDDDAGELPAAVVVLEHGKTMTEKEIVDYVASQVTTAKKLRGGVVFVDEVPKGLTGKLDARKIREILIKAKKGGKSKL
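Purified P. pyralis luciferase (10nM final) with 10uM D-luciferin and 10uM ATP (Km levels) in 50mM Tris acetate pH 7.5, 10mM Mg acetate, 0.01% Tween-20, 0.05% BSA; qHTS 6-point titration, ~60 µM downward; luminescence read.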
Rab9 prom act = qHTS Assay for Rab9 Promoter Activators; Huh7 Rab9 promoter-luciferase reporter, luminescence, 24 h; Potency, µM (titrated, usually from 9.22 µM), without a hit: at the top dose activation, negative = inhibition, actives largely listed as activators; actives 2.8% (n = 320,000); AID 485297, 2010; further: % of control where 0% means no effect; nearly all actives have a fitted effect of over 60% in size
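Luminescence from Amplite-detected luciferase (10 minutes, ambient) reports Rab9 promoter activation. Before that, stable Rab9-luciferase Huh7 cells (1500/well, reduced-serum OP-MEM I plus 10% FBS) were exposed to compound for 24 hours at 37C.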
ELG1 DNA repair = qHTS screen for small molecules that inhibit ELG1-dependent DNA repair in human embryonic kidney (HEK293T) cells expressing luciferase-tagged ELG1; HEK293T ELG1-luciferase reporter, luminescence, 16 h; DNA damage induced by 5-fluorouridine; Potency, µM (titrated, usually from 46.1 µM), for inactives: at the highest dose activity change, negative = inhibition, actives largely listed as inhibitors; actives 2.3% (n = 330,000); further: on the % scale 0 is the no-effect control and ±100 the full control effect; nearly all actives have a fitted effect of over 55% in size
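Cells (2,000 per well) received 5-fluorouridine plus test compound or DMSO and were incubated 16 hr at 37 °C, 5% CO2. Luciferase activity was read by luminescence 30 min after ONE-Glo addition; signal suppression marked inhibition of damage-induced ELG1 function.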
An asterisk follows results filed as active; ? = inconclusive; / = no result given; [ ] = dose if it differs, or a comment. Rows were chosen to be rich in hits. Some 9.4% of all compounds tested hit in one or more screens of this group. The call rests on the fitted dose curve; in most records, active means well fitted curve in the direction sought with a large enough effect; inconclusive means small, poorly fitted or top-dose-only effect, or another doubt; inactive means no such curve, though single readings can be large; an effect the other way counts as inactive or inconclusive. Potency means the concentration at half of the fitted maximal effect.

SMILES | SMN2 splice up | NPC1 promoter act | ELG1 genotoxic | FLuc counter | Rab9 prom act | ELG1 DNA repair
CCCCc1ccc(NC(=S)N2CCN(C)CC2)cc1 | / | 7.7% | -0.3% | 15.1µM* | -1.8% | 1.0%
Cc1cccc(C)c1-n1cccc1/C=C1/C(=N)N2C(=NC1=O)SN=C2S(C)(=O)=O | -37.4% | -1.5% | 0.0% | 23.9µM* | -3.2% | 7.7%
C/C=C/C(=O)C[C@H]1CC[C@@H](C)[C@@H](CCO)O1 | 9.7% | / | / | / | / | /
C/C(=N\NC(=O)CN(c1ccc(Oc2ccccc2)cc1)S(C)(=O)=O)C(C)(C)C | -13.6% | -3.5% | -2.8% | -14.2% | -4.6% | -6.9%
O=c1c(-c2cc(F)cc(F)c2)nc2cnc(N3CCNCC3)nc2n1Cc1cccs1 | -15.2% | / | / | / | / | /
COc1ccc(/C=C/C(=O)Nc2ccc(-n3nncc3-c3ccc(OC)c(OC)c3)cc2)cc1OC | ? | -3.1% | 0.0% | 6.6% | -5.2% | ?
COc1ccc(NC(=O)CC2C(=O)N(c3ccc(F)cc3)C(=O)N2Cc2ccc3c(c2)OCO3)cc1 (centres undefined) | -0.4% | / | / | -2.7% | / | /
Cc1[nH]n(-c2ccccc2)c(=O)c1CCOC(=O)c1cccc(C(F)(F)F)c1 | -13.4% | 2.1% | 0.6% | 4.9% | 2.7% | -3.1%
CCCN1Cc2cccc(C(=O)Nc3ccc(C(C)=O)cc3)c2C1=O | 3.9% | / | / | -8.4% | / | /
COc1cc(Cl)c(C)cc1NC(=O)CSc1cc(-c2ccccc2)nc(C)n1 | / | / | / | 3.2% | / | /
O=C1C(Cl)=C(NCCc2ccccc2)C(=O)N1CCc1ccccc1 | 12.6% | 13.4% | ? | -15.7% | 14.4% | ?
O=C(O)c1ccc(N/N=C/c2ccc(OC(=O)c3ccccc3Cl)cc2)cc1 | -28.4% | ? | ? | 1.9µM* | ? | ?
COc1ccnc(Oc2ccccc2)c1C(=O)N/C=N/OCc1ccc(F)cc1Cl | -0.4% | -0.2% | -6.3% | -0.6% | 1.7% | 18.4µM*
COc1ccc(C(c2c(C)[nH]n(-c3ccccc3)c2=O)c2c(C)[nH]n(-c3ccccc3)c2=O)cc1OC | 1.7% | -0.1% | -0.2% | 19µM* | -6.4% | ?
Cc1ccc(-n2nc(C)c3c2OC(N)=C(C#N)C3c2ccoc2)cc1 (centres undefined) | 7.5% | 7.0% | 0.9% | 10.7µM* | 12.2% | ?
CCOC(=O)C1CCN(C(=O)COC(=O)/C=C/c2ccccc2)CC1 | / | / | -1.7% | / | / | ?
CCc1ccc(C(=O)COC(=O)CNC(=O)C2CCCCC2)cc1 | / | -1.1% | 3.2% | 0.849µM* | 24.9% | ?
Cc1ccnc(NC(=O)c2ccccc2NC(=O)c2ccc(Cl)cc2Cl)c1 | / | -22.7% | ? | 12µM* | -13.6% | -9.2%
COc1ccc(CNC(=O)C2CCN(S(=O)(=O)c3ccc4c(ccn4C)c3)CC2)cc1 | 8.2% | / | / | -2.7% | / | /
O=C(Nc1scc(-c2ccccc2)c1C(=O)O)c1ccccc1F | / | 21.2% | 6.4% | 26.9µM* | 20.3% | ?
O=C(N/N=C/C=C/c1ccccc1)c1cccs1 | ? | ? | 8.9% | 15.1µM* | 1.78µM* | ?
COc1ccc(F)cc1S(=O)(=O)Nc1cccc(-c2ccc(N3CCCCCC3)nn2)c1 | / | / | / | 9.53µM* | / | /
COc1ccc(/C=c2\s/c(=C/C(=O)c3ccc(C)cc3)[nH]c2=O)cc1OC | -13.1% | -0.9% | -3.6% | 10.7µM* | 2.5% | ?
Cc1ccccc1Nc1c(-c2ccco2)nc2c(C)cccn12 | 15.8µM* | / | / | 13.5µM* | / | /
CCOc1ccc(NC(=O)Cc2cccc3ccccc23)c([N+](=O)[O-])c1 | -12.5% | -6.7% | -0.7% | 4.9% | -4.6% | -13.1%
SMILES | SMN2 splice up | NPC1 promoter act | ELG1 genotoxic | FLuc counter | Rab9 prom act | ELG1 DNA repair
O=C(O)c1cncc(C#Cc2ccccc2)c1 | / | 1.5% | -1.9% | ? | 14.7% | -1.2%
CC1=C(C(=O)Nc2ccc(Cl)cc2)C(c2cccs2)n2nc(SCc3cccc(C)c3)nc2N1 (centres undefined) | 1.8% | / | / | -2.5% | / | /
COc1cc(NC(=O)C2CCCN(S(=O)(=O)c3cccc4nsnc34)C2)cc(OC)c1 (centres undefined) | -20.7% | -1.2% | -12.8% | 0.3% | -2.4% | 23.1µM*
O=C(NCC1CCOCC1)c1cc(COc2cccc(C(F)(F)F)c2)on1 | / | -1.5% | -9.4% | 0.2% | 0.6% | 16.4µM*
O=C(CC1=NCCNC(c2ccccc2)C1)c1ccccc1O (centres undefined) | 11.2µM* | 16.5% | 9.4% | 0.1% | ? | ?
CC(C)c1ccc(C2c3c(-c4ccccc4O)n[nH]c3C(=O)N2CCc2ccccc2)cc1 (centres undefined) | -2.7% | / | / | 2.7% | / | /
O=C(NC1CC1)c1cc2c(s1)-c1ccccc1OC2 | -46.3% | 27.2% | ? | 12µM* | 10.8% | -20.9%
CC(C)(C)OC(=O)N/N=C\c1ccc[nH]1 | 27.4% | -5.3% | 7.3% | 19µM* | ? | ?
O=C(Cc1ccccc1)NCCSCc1ccco1 | -5.2% | -0.8% | 7.1% | -19.9% | 29.3% | 27.9%
COC(=O)[C@@H]1C[C@@]2(O)[C@@H](O)[C@@H](O)[C@@H](O)C[C@H]2N1Cc1ccc(C(C)(C)C)cc1 | -19.5% | / | / | / | / | /
O=C(O)c1cc(-c2ccc3ccccc3c2)nc2ccc(F)cc12 | / | -0.1% | 1.5% | 2.69µM* | -2.6%[1.84 µM] | ?
Fc1ccccc1/C=N/n1cc(-c2ccccc2)[nH]c1=S | / | 1.12µM* | 2.2% | ? | 3.98µM* | ?
COc1ccc(C(=O)NC(=S)NNC(=O)c2ccco2)cc1 | / | -3.0% | 2.8% | 0.4% | -1.6% | -10.7%
Nc1ccc(O)cc1C(=O)OCC(=O)C12CC3CC(CC(C3)C1)C2 | -22.9% | 0.2% | -0.6% | 15.1µM* | -5.8% | -7.9%
O=C(NCc1cccc(F)c1)C1CCN(c2nc3ccccc3nc2C(F)(F)F)CC1 | / | / | / | -0.7% | / | /
CC(C)CNC(=O)Nc1cc(C(=O)NCc2ccc(C(C)C)cc2)ccc1N1CCCC1 | / | / | / | -12.6% | / | /
CCc1nc(Nc2ccccc2)c2oc3ccccc3c2n1 | -29.9% | -0.7% | -0.9% | ? | 0.3% | ?
Cc1cc(NC(=O)c2ccc(Cl)cc2)cc(C)c1OCC(=O)N1CCOCC1 | / | 3.16µM* | 9.5% | 1.69µM* | ? | ?
COc1ccc(-c2cc(C(=O)Nc3cc(C)on3)c3ccccc3n2)c(OC)c1 | / | -2.4% | -11.9% | -5.4% | 0.0% | 18.3µM*
O=S(=O)(Nc1cccc(-c2cn3c(n2)SCC3)c1)c1ccc(F)cc1F | / | -1.4% | -3.9% | -5.1% | 4.8% | 0.0%
COC(=O)c1sccc1NC(=O)Nc1cccc(OC)c1 | / | -0.4% | 4.9% | 8.49µM* | 2.4% | 20.2%

Screening results as filed in PubChem.
